Test results as given in PubChem BioAssay.
Active and inactive are the calls of the source.

Assays:
[1] = tested on: Human papillomavirus type 1a protein E7 (residues 44-93); test: HPV1a E7 fragment binders on microarrays, primary screen, biochemical, small-molecule microarray, residues 44-93, 635 nm fluorescence (AID 1108); conditions: small-molecule microarray binding, fluorescence 635 nm; higher = more signal;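 further: E7 fragment applied at 1 µg/mL in TBST for 1 h at 4 C; score combines spot fluorescence with its signal to noise ratio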
[2] = modulators of HCV replicon luciferase signal, primary screen, HCV replication inhibitor project, Huh7 cells, luciferase reporter (AID 1109); conditions: 48 h, higher = more signal;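 further: huh7 hepatoma cells harbouring a luciferase neomycin HCV replicon reporter; luciferase luminescence as measure of HCV replicon replication; test concentration not given here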
[3] = target: Left-right determination factor 2 (Homo sapiens) (UniProt O00292); test: LEFTY2 binders on small-molecule microarrays, primary screen, biochemical, small-molecule microarray, 635 nm fluorescence scan (AID 1110); conditions: LEFTY2 binding, higher = more signal
Sequence of Left-right determination factor 2 (Homo sapiens) (O00292 whole entry, looked up): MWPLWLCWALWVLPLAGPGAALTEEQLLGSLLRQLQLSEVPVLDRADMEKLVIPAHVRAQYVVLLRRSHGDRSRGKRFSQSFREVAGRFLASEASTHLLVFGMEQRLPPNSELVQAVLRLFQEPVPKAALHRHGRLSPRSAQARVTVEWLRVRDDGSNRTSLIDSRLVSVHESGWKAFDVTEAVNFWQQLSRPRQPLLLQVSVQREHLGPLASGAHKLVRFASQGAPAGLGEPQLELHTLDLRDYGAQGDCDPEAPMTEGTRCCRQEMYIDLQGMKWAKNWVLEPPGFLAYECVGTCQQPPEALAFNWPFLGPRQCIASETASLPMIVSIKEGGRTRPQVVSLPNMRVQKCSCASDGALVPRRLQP

[4] = target: Calmodulin-1 (Homo sapiens) (UniProt P0DP23); test: CALM1 binders on microarrays, EGTA buffer, profiling panel, biochemical, small-molecule microarray, Cy5-labelled CALM1 (AID 1111); conditions: Cy5-CALM1 binding fluorescence, higher = more signal;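 further: labelled calmodulin applied in Tris saline Tween buffer holding calcium plus EGTA and DTT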
[5] = target: Calmodulin-1 (Homo sapiens) (UniProt P0DP23); test: calcium-bound CALM1 binders on microarrays, profiling panel, artefact control for SMM control-protein annotation, biochemical, small-molecule microarray, Cy5-labelled CALM1, plus calcium (AID 1112); conditions: Cy5-CALM1 binding fluorescence, higher = more signal;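 further: score merges spot fluorescence with signal to noise from triplicate slides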
[6] = small-molecule microarray binders of probe aWnt5a, primary screen, biochemical, biotinylated probe, 635/667 nm fluorescence (AID 1113); conditions: higher = more signal;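 further: score merges 667 nm fluorescence intensity with signal-to-noise per printed feature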
[7] = small-molecule microarray binders of probe aShh, primary screen, biochemical, biotinylated probe, 635/667 nm fluorescence (AID 1114); conditions: higher = more signal;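 further: probe is biotin-labelled aShh protein from a stem cell growth factor screen; measures binding of labelled protein to compounds printed on the slide; score merges feature fluorescence at 667 nm with signal-to-noise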
[8] = small-molecule microarray binders of probe aNog, primary screen, biochemical, biotinylated probe, 635/667 nm fluorescence (AID 1115); conditions: higher = more signal;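 further: probe is biotinylated aNog protein used at 0.15 µg/mL for 1 h at 4 C; z-score combines 667 nm fluorescence of each spot with its signal to noise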
[9] = target: Torsin-1A-interacting protein 1 (Homo sapiens) (UniProt Q5JTV8); test: LAP1 binders from COS7 cell lysate, primary screen, small-molecule microarray, 635/667 nm fluorescence (AID 1116); conditions: COS7-hLAP1 lysate binding, 635 nm fluorescence, higher = more signal
Sequence of Torsin-1A-interacting protein 1 (Homo sapiens) (Q5JTV8 whole entry, looked up): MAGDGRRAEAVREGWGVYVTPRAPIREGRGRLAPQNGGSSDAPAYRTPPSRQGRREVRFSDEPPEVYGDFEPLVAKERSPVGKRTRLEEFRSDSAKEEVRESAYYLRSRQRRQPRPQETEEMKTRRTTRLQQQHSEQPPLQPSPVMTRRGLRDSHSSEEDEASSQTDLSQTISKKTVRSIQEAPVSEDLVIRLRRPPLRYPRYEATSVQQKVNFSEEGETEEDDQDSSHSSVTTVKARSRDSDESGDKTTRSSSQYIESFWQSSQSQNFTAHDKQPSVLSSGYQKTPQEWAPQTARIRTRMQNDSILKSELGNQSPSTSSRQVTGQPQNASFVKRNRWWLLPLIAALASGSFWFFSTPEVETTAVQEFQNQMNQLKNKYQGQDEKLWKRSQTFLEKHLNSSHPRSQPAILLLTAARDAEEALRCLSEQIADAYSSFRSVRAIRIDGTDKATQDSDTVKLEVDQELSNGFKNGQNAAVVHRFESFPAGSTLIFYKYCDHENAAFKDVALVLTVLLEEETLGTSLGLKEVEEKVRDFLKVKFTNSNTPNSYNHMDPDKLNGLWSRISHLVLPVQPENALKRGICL

[10] = target: Alpha-bungarotoxin (Bungarus multicinctus) (UniProt P60615); test: alpha-bungarotoxin binders on microarray, profiling panel, artefact control for SMM control protein annotation, biochemical, small-molecule microarray, Alexa647 label, 635/667 nm fluorescence (AID 1117); conditions: alpha-BTX-A647 binding fluorescence, higher = more signal
Sequence of Alpha-bungarotoxin (Bungarus multicinctus) (P60615 whole entry, looked up): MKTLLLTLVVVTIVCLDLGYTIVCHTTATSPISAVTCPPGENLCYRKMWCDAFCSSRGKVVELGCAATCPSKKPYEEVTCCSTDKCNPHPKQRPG

[11] = target: Albumin (Bos taurus) (UniProt P02769); test: bovine serum albumin binders on microarray, profiling panel, artefact control for SMM control protein annotation, biochemical, small-molecule microarray, Alexa647 label, 635/667 nm fluorescence (AID 1118); conditions: BSA-A647 binding, fluorescence 635 nm, higher = more signal;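 further: score merges 667 nm emission intensity and signal-to-noise per printed compound spot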
Sequence of Albumin (Bos taurus) (P02769 whole entry, looked up): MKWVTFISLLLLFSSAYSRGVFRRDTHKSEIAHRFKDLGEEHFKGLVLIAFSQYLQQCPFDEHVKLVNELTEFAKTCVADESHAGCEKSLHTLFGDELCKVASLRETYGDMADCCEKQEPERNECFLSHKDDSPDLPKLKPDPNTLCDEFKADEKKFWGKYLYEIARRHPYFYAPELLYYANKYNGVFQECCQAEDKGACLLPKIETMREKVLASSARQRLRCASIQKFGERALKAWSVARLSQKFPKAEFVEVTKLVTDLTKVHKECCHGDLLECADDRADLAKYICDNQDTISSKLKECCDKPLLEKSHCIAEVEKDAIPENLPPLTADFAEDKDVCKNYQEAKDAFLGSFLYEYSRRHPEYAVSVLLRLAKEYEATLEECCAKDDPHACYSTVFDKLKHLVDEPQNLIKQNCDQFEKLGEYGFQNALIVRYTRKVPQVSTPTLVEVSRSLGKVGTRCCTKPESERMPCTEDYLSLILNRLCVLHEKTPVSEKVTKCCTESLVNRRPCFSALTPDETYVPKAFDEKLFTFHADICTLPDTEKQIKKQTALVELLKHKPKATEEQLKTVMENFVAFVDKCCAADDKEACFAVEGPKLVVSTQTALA

[12] = small-molecule microarray binders of probe aXIP, primary screen, biochemical, NeuroSMM set, 635/667 nm fluorescence (AID 1119); conditions: higher = more signal, called active from +8 up or from −8 down;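 further: probe is the protein aXip251-270 applied at 1 µg/mL to compound-printed slides; binding of probe to printed compounds measured as 667 nm fluorescence plus signal to noise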
[13] = small-molecule binders of probe aNOTCH3, primary screen, biochemical, small-molecule microarray, 635/667 nm fluorescence (AID 1120); conditions: higher = more signal;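 further: probe is a biotin-tagged antibody raised against NOTCH3 rather than NOTCH3 protein; score merges spot fluorescence near 667 nm with spot signal to noise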
[14] = small-molecule binders of probe aNOTCH2, primary screen, biochemical, small-molecule microarray, 635/667 nm fluorescence (AID 1121); conditions: higher = more signal;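 further: score merges feature fluorescence read at 667 nm with its signal to noise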
[15] = target: Carbonic anhydrase 2 (Homo sapiens) (UniProt P00918); test: CAII small-molecule binders, profiling panel, biochemical, small-molecule microarray, Alexa647-labelled CAII (AID 1122); conditions: CAII-A647 binding fluorescence, higher = more signal
[16] = COS7 lysate on small-molecule microarray, probe aHis, 635 nm (AID 1123); conditions: COS7 cell lysate, fluorescence, higher = more signal;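 further: z-score combines 667nm fluorescence intensity with signal-to-noise per printed compound spot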
[17] = compound binding in COS7 lysate, probe aLAP1, primary screen, cell lysate, small-molecule microarray (AID 1124); conditions: probe aLAP1, fluorescence, higher = more signal;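 further: lysate comes from COS7 cells expressing LAP1 and is applied at 0.3 µg/mL; score merges spot fluorescence near 667 nm with signal-to-noise over triplicate slides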
[18] = tested on: Sam68 (KHDRBS1); test: Sam68 small-molecule binders, primary screen, biochemical, small-molecule microarray, 635 nm fluorescence (AID 1125); conditions: small-molecule microarray binding, higher = more signal;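 further: score merges 667 nm channel intensity with signal to noise over triplicate slides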
[19] = tested on: Chordin-like protein 2 (CHRDL2); test: CHRDL2 small-molecule binders, primary screen, biochemical, small-molecule microarray, 635 nm fluorescence (AID 1126); conditions: small-molecule microarray binding, fluorescence 635 nm; higher = more signal;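 further: printed compound slides probed with Chrdl2 protein at 4 µg/mL for 1 h at 4 C; score merges 667 nm emission intensity with signal to noise over three replicate slides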
[20] = target: Concanavalin-A (Canavalia ensiformis) (UniProt P02866); test: ConA small-molecule binders, primary screen, artefact control for SMM control protein annotation, biochemical, small-molecule microarray, Alexa647 label, 635 nm (AID 1127); conditions: ConA-A647 binding fluorescence, higher = more signal;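 further: z combines 667 nm emission intensity with signal-to-noise across three replicate slides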
Sequence of Concanavalin-A (Canavalia ensiformis) (P02866 whole entry, looked up): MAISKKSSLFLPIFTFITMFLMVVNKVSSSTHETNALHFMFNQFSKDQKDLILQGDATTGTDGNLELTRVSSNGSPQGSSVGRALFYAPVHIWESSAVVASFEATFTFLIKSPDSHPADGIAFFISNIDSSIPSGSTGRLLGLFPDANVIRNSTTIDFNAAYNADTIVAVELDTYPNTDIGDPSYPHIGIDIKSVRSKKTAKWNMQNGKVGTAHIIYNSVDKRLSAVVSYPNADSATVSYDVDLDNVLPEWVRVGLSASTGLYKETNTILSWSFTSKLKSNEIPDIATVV

SMILES: CCOC(=O)C1=CCC(c2cc3ccccc3[nH]2)N(CCN2CC(C(=O)OCC)=CCC2c2cc3ccccc3[nH]2)C1 (stereo not given)
- composite z-score [1]: 1.34
- z-score [2]: -1.87
- composite z-score [3]: 0.0083
- composite z-score [4]: 0.884
- composite z-score [5]: -0.608
- composite z-score [6]: -0.0203
- composite z-score [7]: 0.0639
- composite z-score [8]: 0.302
- composite z-score [9]: 0.0389
- composite z-score [10]: 0.927
- composite z-score [11]: 0.656
- composite Z-score [12]: 0.0551 (inactive)
- composite z-score [13]: 0.15
- composite z-score [14]: -0.108
- composite z-score [15]: 0.521
- composite z-score [16]: 4.05
- composite z-score [17]: 0.674
- composite z-score [18]: 1.29
- composite z-score [19]: 0.106
- composite z-score [20]: 1.14

SMILES: COc1cc(OC)c(C(O)C2C=CC3C(=O)N(c4ccccc4)C(=O)C3N2Nc2ccc(C(C)C)cc2)cc1Br (stereo not given)
- composite z-score [1]: 1.22
- z-score [2]: -0.533
- composite z-score [3]: 0.513
- composite z-score [4]: 1.34
- composite z-score [5]: 0.382
- composite z-score [6]: 0.238
- composite z-score [7]: 0.158
- composite z-score [8]: 1.68
- composite z-score [9]: 0.695
- composite z-score [10]: 1.92
- composite z-score [11]: 0.971
- composite Z-score [12]: -0.382 (inactive)
- composite z-score [13]: 0.274
- composite z-score [14]: 0.236
- composite z-score [15]: 0.426
- composite z-score [16]: 2.76
- composite z-score [17]: 0.231
- composite z-score [18]: 1.28
- composite z-score [19]: 0.1
- composite z-score [20]: 1.07

SMILES: C[N+](C)(C)CCCCNC(=O)[C@H]1C[C@H]2C(=O)N[C@@H](Cc3ccccc3)C(=O)N2[C@H]1c1cccc(OCCO)c1
- composite z-score [1]: -0.365
- z-score [2]: -0.741
- composite z-score [3]: 1.34
- composite z-score [4]: -1.14
- composite z-score [5]: -1.7
- composite z-score [6]: -0.0495
- composite z-score [7]: 0.151
- composite z-score [8]: -0.456
- composite z-score [9]: 1.17
- composite z-score [10]: -0.245
- composite z-score [11]: -1.43
- composite Z-score [12]: 0.466 (inactive)
- composite z-score [13]: 0.0401
- composite z-score [14]: -0.1
- composite z-score [15]: 0.542
- composite z-score [16]: 1.71
- composite z-score [17]: 1.3
- composite z-score [18]: 0.669
- composite z-score [19]: 1.5
- composite z-score [20]: 1.1

SMILES: COC(=O)[C@@]1(Cc2ccc(OC)cc2)[C@H]2c3cc(C(=O)N4CCCC4)n(CCn4cc([N+](=O)[O-])nc4C)c3C[C@H]2CN1C(=O)c1ccccc1
- composite z-score [1]: 0.0832
- z-score [2]: -0.432
- composite z-score [3]: 0.277
- composite z-score [4]: 2.72
- composite z-score [5]: 1.21
- composite z-score [6]: 1.19
- composite z-score [7]: 2.51
- composite z-score [8]: 3.12
- composite z-score [9]: 1.98
- composite z-score [10]: 0.299
- composite z-score [11]: 1.05
- composite Z-score [12]: 0.146 (inactive)
- composite z-score [13]: 1.67
- composite z-score [14]: 1
- composite z-score [15]: 0.62
- composite z-score [16]: 3.37
- composite z-score [17]: 0.913
- composite z-score [18]: 0.654
- composite z-score [19]: 0.406
- composite z-score [20]: 0.716

SMILES: CC(C)(C)N1CC=CC23O[C@@H]4/C=C\CCCOC(=O)C4[C@H]2C(=O)N(CCCCCO)[C@@H]3C1=O (stereo not given in full)
- composite z-score [1]: -0.267
- z-score [2]: -0.887
- composite z-score [3]: -1.48
- composite z-score [4]: -0.677
- composite z-score [5]: -0.893
- composite z-score [6]: -0.213
- composite z-score [7]: 0.074
- composite z-score [8]: -0.122
- composite z-score [9]: -0.286
- composite z-score [10]: -0.954
- composite z-score [11]: -1.58
- composite Z-score [12]: 0.794 (inactive)
- composite z-score [13]: -0.349
- composite z-score [14]: -0.126
- composite z-score [15]: 0.941
- composite z-score [16]: -0.584
- composite z-score [17]: 0.566
- composite z-score [18]: -0.484
- composite z-score [19]: -1.46
- composite z-score [20]: -1.46

SMILES: [N-]=[N+]=Nc1ccccc1C[C@@]1(C(=O)NCc2ccccc2)N=C(c2ccc(OCCCO)cc2)O[C@@H]1c1ccccc1N=[N+]=[N-]
- composite z-score [1]: -0.334
- z-score [2]: -3.01
- composite z-score [3]: -0.0656
- composite z-score [4]: 1.69
- composite z-score [5]: 0.683
- composite z-score [6]: 0.33
- composite z-score [7]: 0.171
- composite z-score [8]: 1.18
- composite z-score [9]: 1.19
- composite z-score [10]: 1.97
- composite z-score [11]: 0.913
- composite Z-score [12]: 0.605 (inactive)
- composite z-score [13]: 0.467
- composite z-score [14]: -0.0211
- composite z-score [15]: 0.398
- composite z-score [16]: 1.99
- composite z-score [17]: -0.136
- composite z-score [18]: 1.14
- composite z-score [19]: -0.656
- composite z-score [20]: 1.12

SMILES: COCCOC(=O)N1C(=O)[C@@]2(c3cc(C#CCC(C(=O)OC)C(=O)OC)ccc31)[C@H](C(N)=O)[C@H]1C(=O)O[C@H](c3ccccc3)[C@H](c3ccccc3)N1[C@@H]2c1ccc(O)cc1
- composite z-score [1]: 1.42
- z-score [2]: -2.77
- composite z-score [3]: 0.713
- composite z-score [4]: 1.01
- composite z-score [5]: 0.0194
- composite z-score [6]: 0.0179
- composite z-score [7]: 0.0328
- composite z-score [8]: -0.543
- composite z-score [9]: 1.08
- composite z-score [10]: 1.61
- composite z-score [11]: 0.751
- composite Z-score [12]: -0.642 (inactive)
- composite z-score [13]: 0.104
- composite z-score [14]: -0.0282
- composite z-score [15]: 0.407
- composite z-score [16]: 1.97
- composite z-score [17]: 0.134
- composite z-score [18]: 1.3
- composite z-score [19]: 0.778
- composite z-score [20]: 0.951

SMILES: CCN(CC)c1ccc(N2CC=CC34O[C@@H]5C=CCCOC(=O)C5[C@H]3C(=O)N(C(C)CO)[C@@H]4C2=O)cc1 (stereo not given in full)
- composite z-score [1]: 0.274
- z-score [2]: -1.19
- composite z-score [3]: -0.331
- composite z-score [4]: -0.521
- composite z-score [5]: -1.08
- composite z-score [6]: -0.0758
- composite z-score [7]: 0.194
- composite z-score [8]: 0.156
- composite z-score [9]: 0.391
- composite z-score [10]: -0.973
- composite z-score [11]: 0.653
- composite Z-score [12]: 0.195 (inactive)
- composite z-score [13]: 0.102
- composite z-score [14]: -0.159
- composite z-score [15]: 0.835
- composite z-score [16]: -0.806
- composite z-score [17]: 0.385
- composite z-score [18]: -0.304
- composite z-score [19]: -0.0271
- composite z-score [20]: -0.361

SMILES: CCCc1cc2c(n1CCc1ccc(Cl)cc1)C(C)C1CN(C(=O)c3ccccc3)C(C)(C(=O)OC)C21 (stereo not given)
- composite z-score [1]: 0.274
- z-score [2]: -2.1
- composite z-score [3]: -0.338
- composite z-score [4]: 2.48
- composite z-score [5]: 1.28
- composite z-score [6]: 0.16
- composite z-score [7]: 0.241
- composite z-score [8]: 1.24
- composite z-score [9]: 1.53
- composite z-score [10]: 2.19
- composite z-score [11]: 1.03
- composite Z-score [12]: 0.313 (inactive)
- composite z-score [13]: 0.201
- composite z-score [14]: 0.203
- composite z-score [15]: 0.862
- composite z-score [16]: 2.94
- composite z-score [17]: 1.07
- composite z-score [18]: 1.03
- composite z-score [19]: -1.75
- composite z-score [20]: 1.16

SMILES: COCCOC(=O)N1C(=O)[C@@]2(c3cc(C#CCNC(N)=O)ccc31)[C@H](C(=O)Nc1nc3ccccc3s1)[C@H]1C(=O)O[C@H](c3ccccc3)[C@H](c3ccccc3)N1[C@@H]2c1ccccc1OCCO
- composite z-score [1]: 0.629
- z-score [2]: -1.22
- composite z-score [3]: 0.685
- composite z-score [4]: 0.567
- composite z-score [5]: 0.132
- composite z-score [6]: -0.0405
- composite z-score [7]: 0.142
- composite z-score [8]: 0.355
- composite z-score [9]: 1.05
- composite z-score [10]: 0.771
- composite z-score [11]: 0.074
- composite Z-score [12]: -0.523 (inactive)
- composite z-score [13]: 0.0306
- composite z-score [14]: -0.0432
- composite z-score [15]: 0.47
- composite z-score [16]: 1.17
- composite z-score [17]: 0.151
- composite z-score [18]: 0.975
- composite z-score [19]: 1.23
- composite z-score [20]: 1.04
